The source of these data is PubChem BioAssay AID651820 (National Center for Advancing Translational Sciences (NCATS), 2012).

Out of some 340,000 compounds screened, about 12,000 (3.5%) were called active. Another 18% or so got no clear call; they are omitted. The call rests on the fitted dose curve; in most records, active means well fitted inhibition curve with a large enough effect; inconclusive means small, poorly fitted or top-dose-only effect, or another doubt; inactive means no such curve, though single readings can be large or run the other way. The entries come from a sample that favours actives as a whole. Entries that show only a call come without a potency.
Potency means the concentration at half of the fitted maximal effect.

A short description of this assay: qHTS Assay for Inhibitors of Hepatitis C Virus (HCV). Conditions: Huh7.5.1 HCVcc-Cre infection, luciferase reporter, 44 h; series mostly up to 41.8 µM. In outline:
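Seed cells (1,000/well) for 4 h; treat with compound and infect with HCVcc-Cre, moi about 0.5. Incubate 44 h, then detect luciferase activity.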
On to `CNC(=O)c1cc2c(ccc3ccccc32)oc1=N`, for which the Potency entry is “inactive”. Still for that read-out and setting: under `O=C(OCc1cc(=O)n2ccsc2n1)C1(c2ccc(Cl)cc2)CC1` stands “inactive”; under `CCN(CC)S(=O)(=O)c1ccc(N2CCCC2)c(NC(=O)c2ccc([N+](=O)[O-])o2)c1`, 10 µM (active). Still for that read-out and setting: then `O=C(CN1CCN(c2ccccc2O)CC1)NC(=O)NCc1ccccc1`, with “inactive”; and `Cc1cc(C)c[n+](-c2nc3ccccc3nc2[N-]S(=O)(=O)c2cccs2)c1`, with “inactive”.

With `CCCOc1ccc(N/C=C/C(=O)C(C)(C)C)cc1`, the Potency entry was “inactive”.

Regarding `Cc1c(C(=O)OCC(=O)N(CCC#N)c2ccccc2)oc2c1ccc1ccccc12`, the Potency is 8.91 µM (active). Same read-out and setting: under `COc1ccc(NC(=O)CC2SC(N3CCCCC3)=NC2=O)cc1OC` (configuration not stated) stands “inactive”; under `O=C(COC(=O)c1cccnc1Cl)NC(=O)NC1CCCCC1`, “inactive”; under `Cc1ccc(C)c(N2CCN(C(=O)CCCCCn3c(=S)[nH]c4ccc(N5CCOCC5)cc4c3=O)CC2)c1`, 2.82 µM (active).

For `COc1ccc(/C=C2\SC(=S)N(CCCC(=O)NC3CCCC3)C2=O)cc1OC`, the Potency result was “inactive”.

With `COc1ccc(/C=N/Nc2nc3ccccc3o2)cc1OC`, the Potency result was “inactive”. Still for that read-out and setting: then `C=CCNc1scc(-c2ccccc2)[n+]1CC=C`, with “inactive”; and `O=C(NNC(=O)c1ccc(-c2ccccc2)cc1)Nc1ccccc1`, with “inactive”. Still for that read-out and setting: under `O=C(NC(Nc1nc2ccc([N+](=O)[O-])cc2s1)(C(F)(F)F)C(F)(F)F)c1ccccc1` stands 0.562 µM (active). In the case of `O=[N+]([O-])c1ccc(C=NN=Cc2ccc([N+](=O)[O-])cc2)cc1`, the Potency result was “inactive”. Still for that read-out and setting: under `Cc1cccc(C(=O)OCC(=O)Nc2sc3c(c2C#N)CCC3)c1` stands “inactive”. Same read-out and setting: then `Cn1c(=O)c2c(nc(CN3CCOCC3)n2Cc2ccccc2)n(C)c1=O`, with “inactive”. The same measure, in the same setting: under `COc1cc(/C=C/C(=O)OCC(=O)NCCCc2ccccc2)ccc1O` stands “inactive”. With `C[C@H](CO)N1C[C@H](C)[C@@H](CN(C)C(=O)NC2CCCCC2)Oc2ccc(NC(=O)c3ccncc3)cc2C1=O`, the Potency result is “inactive”.

As to `CN(C)CCOCCOc1ccc(Cl)c2ccccc12`, the Potency is 10 µM (active). On the same count and under the same terms, then `CC(=O)NCc1ccc(-c2csc(NC(=O)CCCc3nc4ccccc4c(=O)[nH]3)n2)cc1`, with “inactive”; and `O=C(Nc1ccc(NC(=O)c2ccccc2F)cc1)c1ccccc1F`, with “inactive”; and `COc1cc2c(cc1OC)C(c1ccncc1)CC(=O)N2` (configuration not stated), with “inactive”. Still for that read-out and setting: under `O=c1c2ccccc2nc2n1C(CSCc1cccc(C(F)(F)F)c1)CS2` (configuration not stated) stands 10 µM (active); under `COc1ccccc1OCCNC(=O)c1cc([N+](=O)[O-])cc([N+](=O)[O-])c1`, “inactive”. Turning to `CS(=O)(=O)N(CC(O)Cn1c2ccccc2c2ccccc21)c1cccc2ccccc12` (configuration not stated), the Potency is 11.2 µM (active). The same measure, in the same setting: then `N#Cc1c(-c2ccccc2)nc(SCc2cccc(C(F)(F)F)c2)[nH]c1=O`, with “inactive”; and `CC(C)(C)C(=O)CSc1ccc(S(=O)(=O)N2CCCC2)cn1`, with “inactive”; and `CCN(c1ccccc1)S(=O)(=O)c1ccc(C(=O)Nc2ccccc2OC)cc1`, with “inactive”. On the same count and under the same terms, under `COc1ccc(/C=N/NC(=O)c2cc(-c3cccc(C)c3)nc3ccccc23)cc1O` stands “inactive”; under `CC(=O)N1c2ccc(S(=O)(=O)N3CCCC(C(=O)Nc4cccc(F)c4)C3)cc2CC1C` (configuration not stated), 11.2 µM (active); under `Cc1noc(C)c1S(=O)(=O)N(C)C[C@H]1Oc2ccc(NC(=O)C3CC3)cc2C(=O)N([C@H](C)CO)C[C@@H]1C`, “inactive”. On the same count and under the same terms, under `O=C(Nc1cc(-c2nn(CC(=O)N3CCCCC3)c(=O)c3ccccc23)ccc1N1CCOCC1)c1ccc(Cl)cc1` stands “inactive”; under `CCOc1ccc(C(CC(=O)O)NC(=O)C23CC4CC(CC(C4)C2)C3)cc1OC` (configuration not stated), “inactive”; under `COCCOC(=O)C1=C(C)N=c2s/c(=C\c3cccs3)c(=O)n2C1c1cccs1` (configuration not stated), “inactive”.

Consider `CCOc1cc(C(=O)N(Cc2ccccc2)c2ccc(C)cc2)ccc1OCC(=O)N1CCOCC1`, for which the Potency result is “inactive”. The same measure, in the same setting: under `CC(NS(=O)(=O)c1ccc(Br)cc1)C(=O)NCC1CCCO1` (configuration not stated) stands “inactive”. On the same count and under the same terms, under `Nc1ccccc1SCc1cc([N+](=O)[O-])cc2c1OCOC2` stands “inactive”; under `CCC1([N+](=O)[O-])COC(c2ccc(C(C)C)cc2)OC1` (configuration not stated), “inactive”. On to `NS(=O)(=O)c1ccc(CCNC(=O)COC(=O)COc2cccc(C(F)(F)F)c2)cc1`, for which the Potency result was “inactive”. Still for that read-out and setting: then `CC(Sc1nncn1C)C(=O)NCCC1=CCCCC1` (configuration not stated), with “inactive”; and `Cc1cc(Br)ccc1NC(=O)CN(C)C(=O)CN1C(=O)NC2(CCCC2)C1=O`, with “inactive”. The same measure, in the same setting: then `CC(C)(C)n1ncc2c(=O)n(Cc3ccc(Cl)cc3)cnc21`, with 11.2 µM (active).

Turning to `COCCNc1nc(-n2nc(C)cc2C)nc2sc3c(c12)CCCC3`, the Potency was 10 µM (active). Still for that read-out and setting: under `O=C(OCC(=O)N1CCc2ccccc21)C1CCCN1S(=O)(=O)c1ccc(Cl)cc1` (configuration not stated) stands “inactive”. On to `COc1cccc2sc(N(CCCN(C)C)C(=O)C(c3ccccc3)c3ccccc3)nc12`, for which the Potency was 12.6 µM (active). Still for that read-out and setting: then `CN(CC(=O)Nc1cccc(F)c1)CC(=O)Nc1cccc([N+](=O)[O-])c1`, with “inactive”. On the same count and under the same terms, under `CCCCOC(=O)Cn1c(=N)n(CCN(CC)CC)c2ccccc21` stands “inactive”. On the same count and under the same terms, then `Brc1ccccc1/C=N/Nc1nc2ccccc2o1`, with “inactive”; and `CC(=O)OC1C2(CC3N4C(=O)C5(CO)SSC4(CC31O)C(=O)N5C)OC(C)C(C)(C)C2=O` (configuration not stated), with 0.562 µM (active); and `O=C(c1ccc(F)cc1)N1CCC(C(=O)N2CCN(S(=O)(=O)c3ccccc3Br)CC2)CC1`, with “inactive”.

Regarding `COCCN(C(=O)CSCc1ccc(C)cc1)c1c(N)n(CC(C)C)c(=O)[nH]c1=O`, the Potency entry is “inactive”.

Consider `COc1ccc(CNC(=O)C2CCN(S(=O)(=O)N3CCOCC3)CC2)cc1`, for which the Potency result was “inactive”. For the compound `Oc1c(CN2CCN(c3ccc(F)cc3)CC2)cc(Cl)c2cccnc12`, the Potency was 3.55 µM (active). The same measure, in the same setting: then `O=C1CC[C@@H]2CC3(C[C@@H]4CCN1[C@H]24)Nc1cc([N+](=O)[O-])ccc1NC3=NC1CCCCC1` (some centres not stated), with “inactive”; and `CC(=O)c1ccc(NC(=O)C(C)OC(=O)c2ccc(NS(=O)(=O)c3ccc4[nH]c(=O)[nH]c4c3)cc2)cc1` (configuration not stated), with “inactive”; and `CC(=O)Nc1ccc(NC(=O)CSC2=NS(=O)(=O)c3ccccc3N2)cc1`, with “inactive”.

For `CCN(C(=O)CN1C(=O)/C(=C/c2ccc(F)cc2)SC1=S)C1CCS(=O)(=O)C1` (configuration not stated), the Potency entry is “inactive”. On the same count and under the same terms, under `COc1ccc2ccccc2c1/C=N/NC(=O)c1cc(C)[nH]n1` stands “inactive”; under `O=C(c1ccc2c(c1)N(Cc1ccc(F)cc1)C(=O)c1ccccc1S2(=O)=O)N1CCN(c2ccccn2)CC1`, 25.1 µM (active). Turning to `CCOc1ccc(NC(=O)c2ccc(NC(=O)CN3C(=O)C(=O)N(CC(C)C)C3=O)cc2)cc1`, the Potency entry was “inactive”. Regarding `Cn1nc(C(=O)OCC(=O)N(Cc2ccccc2)C(C)(C)C)c2ccccc2c1=O`, the Potency entry was “inactive”.

As for `O=C1CC(c2ccccc2)C(c2ccccc2)=NN1` (configuration not stated), the Potency entry was “inactive”. The same measure, in the same setting: then `C=CCn1c(CSc2nc3ccccc3s2)nnc1SCC(=O)NCc1ccco1`, with “inactive”; and `O=C(Nc1cccc(NC(=O)c2cccc(F)c2)c1)c1ccccc1`, with “inactive”; and `COc1ccc(Cl)cc1NC(=O)CN1CCN(C(=O)N2CCOCC2)CC1`, with “inactive”. On to `CC(C)(C)CC(C)(C)NCC(O)COCCOc1ccc(Br)cc1` (configuration not stated), for which the Potency was 6.31 µM (active).

Consider `CCN(CC(=O)Nc1ccccc1C(F)(F)F)C(=O)CSCc1c(C)noc1C`, for which the Potency result is “inactive”. Still for that read-out and setting: then `Cc1cc(OCCCC(=O)NCCN2C(=O)S/C(=C\c3cccnc3)C2=O)ccc1Cl`, with 10 µM (active). `O=C(NCCS(=O)(=O)NCc1ccc(Cl)cc1)c1ccccc1`: the activity change, negative = inhibition is 6.73% [at 8.37 µM] (inactive). As to `COc1ccc(C(=O)NCCCN2CCOCC2)cc1Br`, the Potency entry was “inactive”. Turning to `C=CCNC(=O)/C(=C\c1cccc([N+](=O)[O-])c1)NC(=O)c1ccccc1`, the Potency result was “inactive”. The same measure, in the same setting: under `COc1ccc(NS(=O)(=O)c2ccc(C(=O)Nc3c(C)n(C)n(-c4ccccc4)c3=O)cc2)cc1` stands “inactive”; under `CC[C@@H]1CCCCc2ccccc2[C@@H](C(=O)C[C@H](O)CC(C)=O)OC1=O`, “inactive”; under `O=C(c1ccc2c(c1)C(=O)N(c1ccc(Cl)cc1)C2=O)N1CCN(c2ccccn2)CC1`, “inactive”. Turning to `CCCCN1CC(COCc2ccccc2)OCCS1(=O)=O` (configuration not stated), the Potency result was “inactive”. Take `O=C(CSCC(=O)Nc1cccc([N+](=O)[O-])c1)Nc1ccccc1`: the Potency entry is “inactive”.

Take `O=C(Nc1nc2ccc([N+](=O)[O-])cc2s1)c1ccncc1`: the Potency result was “inactive”. Still for that read-out and setting: then `CCc1noc(C)c1C(=O)Nc1nc2ccc(OC)cc2s1`, with “inactive”.

With `N#Cc1cccc(NC(=O)COC(=O)c2ccccc2C(=O)c2ccc(Cl)c([N+](=O)[O-])c2)c1`, the Potency was 10 µM (active).

Consider `CCCNC(=O)c1ccc(Cl)c(Cl)c1`, for which the Potency result is “inactive”. On the same count and under the same terms, then `CCOC(=O)C1=C(c2ccccc2)NC(=S)NC1c1ccc(Cl)cc1` (configuration not stated), with 11.2 µM (active); and `Nc1ccc(Nc2ccccc2)cc1`, with “inactive”. Still for that read-out and setting: then `CN(C)C(=O)c1coc2nc3ccccc3nc12`, with “inactive”; and `CN(C(=O)c1cccc(NC(=O)Cc2ccc([N+](=O)[O-])cc2)c1)C1CCC1`, with 3.16 µM (active); and `COc1ccc(NS(=O)(=O)c2cc(NC(=O)/C=C/c3cc(OC)c(OC)c(OC)c3)ccc2N2CCCCC2)cc1`, with “inactive”.

For the compound `O=c1[nH]c(CCl)nc2cc(-c3ccc(Cl)cc3)sc12`, the Potency is 6.31 µM (active). For the compound `O=C(Nc1nc(-c2ccc3c(c2)OCO3)cs1)c1ccncc1`, the Potency was 12.6 µM (active). With `CN1CCN(c2ccc([N+](=O)[O-])c(Sc3nc4ccccc4[nH]3)c2)CC1`, the Potency result is “inactive”. Same read-out and setting: under `CC(C)N(C(=O)CSc1nnc(NC2CC2)s1)c1ccccc1` stands “inactive”; under `C/C(=N/Nc1nc(-c2ccccc2)c(CC(=O)O)s1)c1ccccc1`, 12.6 µM (active). Still for that read-out and setting: under `C=CCN1C=C(C(=O)c2ccccc2)C(=O)CC1` stands “inactive”; under `O=C(COC(=O)COc1cccc(F)c1)NCC1CCCCC1`, “inactive”; under `Cc1ccccc1NC(=O)Cc1nc(COC(=O)c2cccnc2Cl)cs1`, “inactive”. Consider `Cc1ccc(S(=O)(=O)c2ccc(Oc3ccccc3)cc2)cc1`, for which the Potency result was “inactive”. Take `Cc1cc(N2CCCC2)n2nc(C)c(-c3ccccc3)c2n1`: the Potency entry was “inactive”.
